Screening results as filed in PubChem.
SUMO HTRF inh: SUMOylation inhibition | HTRF SUMOylation assay, SAE1/SAE2 + UBC9, in vitro | 290,000 compounds, 0.36% hits | inhibition, % at 35 µM; in the data active means inhibition above about 50%, passing the limit was not always enough; inconclusive means no clear call, values can overlap the other calls
PABP FP inh: PABP-poly(A) binding inhibition; P11940; PABP-poly(A) RNA binding, fluorescence polarization; inhibition, % at 35 µM; 290,000 compounds, 1% hits; AID 2014;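 further: calls also rest on retests at 20 µM and on dose response follow-up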
Target sequence (P11940 whole entry, looked up): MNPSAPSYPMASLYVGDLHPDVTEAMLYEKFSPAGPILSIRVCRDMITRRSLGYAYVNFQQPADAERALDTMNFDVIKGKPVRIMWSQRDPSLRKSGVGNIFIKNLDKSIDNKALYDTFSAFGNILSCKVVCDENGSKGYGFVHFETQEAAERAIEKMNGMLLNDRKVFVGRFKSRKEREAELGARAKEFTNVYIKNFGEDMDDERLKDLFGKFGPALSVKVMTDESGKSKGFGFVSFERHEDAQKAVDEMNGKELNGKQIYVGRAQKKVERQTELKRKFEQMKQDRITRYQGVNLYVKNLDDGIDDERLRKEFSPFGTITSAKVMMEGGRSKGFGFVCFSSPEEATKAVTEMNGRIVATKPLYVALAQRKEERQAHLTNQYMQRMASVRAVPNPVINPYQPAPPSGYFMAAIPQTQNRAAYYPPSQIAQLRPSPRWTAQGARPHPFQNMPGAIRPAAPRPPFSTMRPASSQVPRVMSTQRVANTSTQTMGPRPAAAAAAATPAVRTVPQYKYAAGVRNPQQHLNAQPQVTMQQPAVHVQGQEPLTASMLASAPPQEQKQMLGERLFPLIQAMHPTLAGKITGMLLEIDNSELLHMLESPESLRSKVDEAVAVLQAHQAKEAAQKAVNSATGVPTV
Efflux pump mplx: blocks antifungal efflux pumps in multiplex yeast assay; S. cerevisiae Candida pump triplex, Nile Red efflux; AID 485275; 330,000 compounds, 0.44% hits; inhibition, % at 10 µM;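 active means plate passing quality check with inhibition over a set limit, or well fluorescence over plate mean plus 4 SD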;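 further: Nile Red retained in pooled yeast measured as flow cytometry median fluorescence; 0% = buffer negative control and 100% = Enniatin B positive control; higher means more Nile Red kept so more efflux inhibition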
ALR H2O2 inh: inhibitors of human sulfhydryl oxidase ALR | purified ALR, DTT oxidation, H2O2 HRP-luminol luminescence | inhibition, % (test concentration not listed) | 290,000 compounds, 3.8% hits;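 active means mean replicate inhibition above about 79%, with every replicate also reaching it, limit read from the data; inconclusive means only one of the two criteria met; inactive means mean below limit and not every replicate reaching it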
eIF4H inh: inhibitors of RNA binding by human eIF4H | Q15056 | eIF4H fluorescence polarization binding assay | inhibition, % at 35 µM | 290,000 compounds, 0.94% hits;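 further: calls also rest on retests at 20 µM and on dose response follow-up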
MLLE-PAM2 inh: blocks PAM2 peptide binding to the PABP1 MLLE domain. P11940. GST-MLLE / FITC-PAM2 fluorescence polarization. inhibition, % at 20 µM. 360,000 compounds, 0.36% hits; in the data active means inhibition above about 35%, passing the limit was not always enough;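 further: plate controls were DMSO wells with GST-MLLE for no effect and wells lacking GST-MLLE protein for full effect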
An asterisk follows results filed as active; u = inconclusive; x = not tested or not shown; + = active, no number. A selection: hits, their analogues and other compounds. The true share with any hit is near 4.7%. Unless noted, how the calls were made is not given here.

SMILES | SUMO HTRF inh | PABP FP inh | Efflux pump mplx | ALR H2O2 inh | eIF4H inh | MLLE-PAM2 inh
Cc1cc(/C=C2/C(=N)N3C(c4ccccc4)=CSC3=NC2=O)c(C)n1-c1ccccc1 | 18.4 | 24.8* | 0.2 | -4.4 | 89.7* | -29.1
CCN(CC)c1ccc(NC(=O)c2cccc(C)c2OC)c(C)c1 | 6.4 | -13.0 | 0.0 | 99.1* | -4.8 | -17.0
O=C(Nc1nc2ccccc2s1)C1CCCO1 (stereo not given) | -7.7 | 5.1 | 0.0 | 1.9 | -8.1 | -2.2
CC(C)(C)c1ccc(C(=O)N2CCC2(C)C(=O)NCc2ccc3c(c2)OCO3)cc1 (stereo not given) | x | x | x | x | x | 7.7
Cc1nn(-c2ccccc2)c(Oc2ccccc2)c1C=O | 11.2 | 88.1* | 0.0 | 9.0 | + | -14.4
O=C1NC(=O)/C(=C/c2cc3c(cc2Br)OCO3)S1 | 6.9 | 7.7 | 0.9 | 96.5* | -5.6 | -10.6
Cc1nc(NS(=O)(=O)c2ccccc2C)c2c3c(sc2n1)CCC3 | 26.8 | -5.1 | -0.1 | 97.1* | -12.5 | x
O=C(NCC(c1ccco1)N1CCN(c2ccccc2)CC1)c1ccco1 (stereo not given) | x | x | -0.2 | 42.0 | x | -3.0
O=C(CSc1nnc(-c2ccc(F)cc2)c2ccccc12)Nc1ccccc1 | -13.0 | 1.9 | 1.2 | 99.4* | -8.3 | 7.6
O=C1C=CC(=O)c2c(O)c(N3CCN(CCO)CC3)c(Cl)c(O)c21 | x | x | x | x | x | 91.3*
CC1CCCCC1NC(=O)COC(=O)c1ccc2c(c1)OCCO2 (stereo not given) | x | x | 0.0 | 0.1 | x | 0.4
Cc1ccc(Nc2nc(N)c3ccccc3n2)cc1C | 2.2 | -11.8 | 0.0 | 53.8 | -5.5 | 1.1
COc1ccc(-c2csc(NC(=O)C3CC(=O)N(c4ccc5c(c4)OCCO5)C3)n2)cc1 (stereo not given) | -1.9 | 7.1 | -0.2 | x | 38.2 | 1.0
Cc1ccccc1/C=N\NC(=O)c1ccc(Cn2cccn2)o1 | 5.2 | 0.0 | 0.4 | -6.2 | 11.1 | -3.0
O=C(O)/C=C\C(=O)Nc1ccc(N2CCN(c3ccc(F)cc3)CC2)cc1 | 2.4 | 20.3 | -0.1 | 98.3* | 25.1 | 17.5
Cc1ccc(Nc2nc(C(=O)NCc3ccco3)cs2)cc1 | -2.3 | 4.1 | -0.1 | 16.7 | -7.6 | 9.2
CCc1ccc(N(CC(=O)NC(C)C)C(=O)CCC(=O)Nc2ccccn2)cc1 | -4.6 | 3.1 | 0.3 | 1.1 | 0.5 | 17.0
O=C(CSc1nccc(=O)[nH]1)Nc1ccc(S(=O)(=O)N2CCOCC2)cc1 | 30.7 | -13.7 | 0.1 | 98.8* | -6.3 | 26.0
COc1cc(C#N)ccc1OCC(=O)Nc1cccc(S(=O)(=O)N(C)c2ccccc2)c1 | x | x | x | x | x | -36.0
CN[C@H]1C[C@H]2c3cc(-c4ccccc4)ccc3CCN2C(=O)[C@H]1[C@H](C)O | x | x | x | x | x | 7.7
Clc1ccc(C2Nc3cccc4cccc(c34)N2)cc1 | 28.2 | 55.1* | -0.1 | -6.0 | 85.5* | 18.3
COc1ccc(-c2nc3ccccc3c(=O)n2CC(C)C)cc1 | 1.9 | -2.1 | 0.1 | 3.3 | -14.9 | -3.2
CCC(=O)Nc1ccc(Cl)c(NC(=S)NC(=O)COc2ccccc2)c1 | 4.6 | -0.4 | 0.1 | x | -3.5 | 38.7*
COCCNC(=O)C1(C)CCN(C(=O)c2ccc3sccc3c2)C1 (stereo not given) | x | x | x | x | x | 20.8
O=C(O)/C=C\C(=O)Nc1ccc(N2CCN(c3ccc(Cl)cc3)CC2)cc1 | 11.9 | 12.3 | 0.0 | 98.5* | 13.8 | 0.5
SMILES | SUMO HTRF inh | PABP FP inh | Efflux pump mplx | ALR H2O2 inh | eIF4H inh | MLLE-PAM2 inh
COc1ccc(NC2CCCN(C(=O)CCN3CCCO3)C2)cc1 (stereo not given) | 0.4 | 1.9 | -0.1 | 95.7* | -8.5 | 8.9
OC1c2cc(Cl)cc(Cl)c2N=C2CCCN21 (stereo not given) | x | x | x | x | x | 6.2
Cc1ccccc1Nc1nc(CSc2nnnn2-c2ccccc2)cs1 | -4.3 | 5.4 | -0.1 | 97.7* | 7.4 | -26.4
Cn1c(=O)oc2cc(S(=O)(=O)N3CCN(c4cccc(Cl)c4)CC3)ccc21 | -16.5 | 112.2* | -0.1 | -3.5 | 103.1* | -6.8
COc1ccc(C(=O)NCC(c2cccnc2)N2CCN(c3ccccc3)CC2)cc1OC (stereo not given) | -13.1 | 4.9 | 0.0 | 98.1* | 3.8 | -5.0
COc1ccc(Cl)cc1NC(=O)COC(=O)C1COc2ccccc2O1 (stereo not given) | x | x | -0.2 | -2.6 | x | -3.0
COc1ccc([C@H]2CC(=O)C=C(c3c(OC)cccc3OC)C2)cc1 | x | x | 0.5 | -1.1 | x | -10.8
CCCCC1=CC2=CC(=O)C(C)(OC(=O)CC)C(=O)C2=CN1Cc1ccccc1 (stereo not given) | -0.3 | 29.9 | 0.2 | -12.2 | 35.5 | -20.0
Oc1ccccc1-c1n[nH]c(=S)n1Cc1ccco1 | 14.1 | 3.4 | -0.1 | 90.5* | -12.0 | -1.8
Cc1ccc(-c2nc(CSc3nc4ccccc4c(=O)n3C)cs2)cc1 | -1.1 | 7.4 | 0.0 | 97.8* | 6.5 | -4.8
Cc1ccc(CNc2ncc(-c3ccccc3)n2C)o1 | 18.7 | 9.0 | 0.0 | 98.2* | -3.7 | 4.1
Cc1cc(Nc2nc3ccccc3nc2Cl)n(-c2ccccc2)n1 | -3.2 | -6.2 | 0.0 | 96.3* | -14.8 | -5.0
COc1cc(C(=O)NCC(c2cccnc2)N2CCN(c3ccc(F)cc3)CC2)cc(OC)c1OC (stereo not given) | 4.1 | -14.1 | 0.0 | 54.7 | -2.1 | -7.2
CC(=O)c1ccc(NC(=S)Nc2cccc3cnccc23)cc1 | 98.1* | 40.3 | -0.2 | 25.4 | 47.7 | 16.1
CNc1ncnc2c1ncn2[C@H]1CN(Cc2ccncc2)C[C@@H](CO)O1 | x | x | x | x | x | 3.0
Oc1cc(CNC2CCCCC2)c(O)cc1CNC1CCCCC1 | x | x | x | x | x | 52.6*
COc1ccccc1-n1c(C)cc(/C=C2/C(=N)N3C(=NC2=O)SN=C3S(C)(=O)=O)c1C | 21.1 | -1.7 | -0.1 | 15.4 | 67.2 | -9.4
O=C1OC(c2ccc(F)cc2)=C/C1=C\c1ccc(O)cc1 | 10.5 | -0.3 | 0.0 | 22.6 | 5.0 | 4.8
COc1ccc(N2C3=C(CC4=C2CC(C)(C)CC4=O)C(=O)CC(C)(C)C3)cc1 | 6.4 | 8.7 | 0.0 | 7.4 | 2.4 | 35.6
COc1cc(C2C(C#N)=C(N)Oc3cc(C)oc(=O)c32)cc(OC)c1OC (stereo not given) | -13.8 | -0.9 | 0.0 | 19.9 | 7.7 | 5.2
COc1cc(/C=N/NC(=O)c2cc(C)oc2C)ccc1O | 0.2 | -9.8 | -0.1 | 98.6* | 4.5 | 2.3
O=C(CSc1cnc2ccccc2n1)c1ccc(F)cc1 | 4.7 | -0.2 | 0.0 | 97.1* | 70.4 | 12.8
Cc1ccn2c(=O)nc(SCC(=O)Nc3ccc4c(c3)OCCO4)nc2c1 | x | x | -0.1 | 97.0* | x | 11.8
OCCCNc1ncnc2c1ncn2[C@H]1CN(Cc2ccc3c(c2)OCO3)C[C@@H](CO)O1 | x | x | x | x | x | 15.9
